Our source for the Potency, viability change and activation values is PubChem BioAssay (NCATS).

The target in assay [1] is D(1A) dopamine receptor (Homo sapiens) (UniProt P21728). In words: HTS Assay for Allosteric Agonists of the Human D1 Dopamine Receptor: Primary Screen for Agonists (AID 488981). Further: 0% is about no effect. The method in brief: (§1)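 Calcium flux in an inducible, force-coupled HEK293 Trex D1 line (overnight at 30 C): agonist mode is the 180 s kinetic read after compound; potentiator mode is the following 180 s read after dopamine at EC20.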
Sequence of D(1A) dopamine receptor (Homo sapiens) (P21728 whole entry, looked up): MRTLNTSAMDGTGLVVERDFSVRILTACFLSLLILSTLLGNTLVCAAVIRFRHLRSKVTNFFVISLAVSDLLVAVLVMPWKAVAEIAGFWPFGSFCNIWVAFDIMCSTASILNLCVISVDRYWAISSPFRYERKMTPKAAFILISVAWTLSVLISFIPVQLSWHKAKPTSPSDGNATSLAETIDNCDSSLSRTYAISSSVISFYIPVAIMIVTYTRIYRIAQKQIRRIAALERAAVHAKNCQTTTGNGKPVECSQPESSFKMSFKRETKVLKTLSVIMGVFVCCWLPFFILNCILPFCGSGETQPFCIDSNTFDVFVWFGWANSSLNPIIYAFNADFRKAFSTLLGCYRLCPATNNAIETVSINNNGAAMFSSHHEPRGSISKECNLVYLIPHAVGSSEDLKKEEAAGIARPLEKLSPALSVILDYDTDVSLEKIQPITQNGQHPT

Assay [2] shares this target. In words: HTS Assay for Allosteric Agonists of the Human D1 Dopamine Receptor: Primary Screen for Antagonists (AID 488983).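 Further: calcium flux response to an EC80 dopamine challenge measured with no-wash dye; nearly all actives have a fitted effect of over 65% in size.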 Further: potency means the concentration at half of the fitted maximal effect. The method in brief: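 Cells are induced with tetracycline and incubated overnight at 30 C, then loaded with calcium dye for 30 to 90 minutes at room temperature. Compound addition is followed by a 180 s read, then an EC80 dopamine addition and another 180 s read.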

The nature of assay [3]: Validation screen for small molecules that induce genotoxicity in human embryonic kidney (HEK293T) cells expressing luciferase-tagged ELG1 (AID 493106). Further: 0% is about no effect. The method in brief: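 Luminescence from an ELG1-luciferase fusion serves as the read-out, rising when genetic stress elevates ELG1 protein. HEK293T reporter cells (2,000 per well) received 23 nL compound, incubated 16 hr at 37 °C, then ONE-Glo for 30 min at room temperature.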

Assay [4] deals with ATPase family AAA domain-containing protein 5 (Homo sapiens) (UniProt Q96QE3). Briefly: Validation screen for small molecules that inhibit ELG1-dependent DNA repair in human embryonic kidney (HEK293T) cells expressing luciferase-tagged ELG1 (AID 493107). Further: nearly all actives have a fitted effect of over 70% in size. Further: potency means the concentration at half of the fitted maximal effect. The method in brief:
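Luminescence from ONE-Glo, developed 30 min at room temperature, served as read-out of ELG1-luciferase levels. Beforehand, reporter HEK293T cells received 5-fluorouridine plus test compound for 16 hr at 37 °C.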

Assay [5] is described as follows: Nrf2 qHTS screen for inhibitors: Validation (AID 493153; active means well fitted inhibition curve with a large enough effect in the main read-out, with a control signal flat, not every such curve was filed as active; further: potency means the concentration at half of the fitted maximal effect). The settings on record: Potency: luciferase luminescence; viability change: measured here: cytotoxicity max response. The method in brief: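 Luminescence from an ARE-firefly luciferase reporter in A549 cells gives Nrf2 inhibition; an earlier CellTiter-Fluor fluorescent read flags cytotoxicity. Cells in 5% FBS OPTI-MEM received compound dilution series for 18-24 h at 37°C.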
For orientation: In qHTS, concentration-response curves come from the screen itself.

Assay [6] addresses D(1A) dopamine receptor (Homo sapiens) (UniProt P21728). Briefly: HTS Assay for Allosteric Agonists of the Human D1 Dopamine Receptor: Primary Screen for Potentiators (AID 488982). Further: potency means the concentration at half of the fitted maximal effect. The method in brief:
as §1

Assay [7] has as its target Thyrotropin-releasing hormone receptor (Homo sapiens) (UniProt P34981). Briefly: qHTS for Small Molecule Agonists and Allosteric Enhancers of Human TRH Receptor: Validation Screen for Agonists (AID 493127;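 active means calcium activation more than 3 SD above the typical response in the agonist read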;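 further: intracellular calcium rise by fluo-8 fluorescence before TRH EC20 addition; 0% is about no effect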). As to conditions: TRH receptor agonist cell assay; at 2 µM; stronger effect = higher value. The method in brief: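 Cells 2000/well, 10% FCS, 18 h 33.5C/5% CO2 → fluo-8 Ca dye, RT 30 min–1.5 h → FDSS baseline 10 × 1 s → compound added → 230 cycles (1 s/cycle) agonist mode. TRH controls.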

Records with an inconclusive call do not appear. Activity calls are given as the source filed them. Unless noted, the call rests on the fitted dose curve; in most records, active means well fitted curve in the direction sought with a large enough effect; inconclusive means small, poorly fitted or top-dose-only effect, or another doubt; inactive means no such curve, though single readings can be large; an effect the other way counts as inactive or inconclusive.

Sequence of ATPase family AAA domain-containing protein 5 (Homo sapiens) (Q96QE3 whole entry, looked up, the tested form may be a part): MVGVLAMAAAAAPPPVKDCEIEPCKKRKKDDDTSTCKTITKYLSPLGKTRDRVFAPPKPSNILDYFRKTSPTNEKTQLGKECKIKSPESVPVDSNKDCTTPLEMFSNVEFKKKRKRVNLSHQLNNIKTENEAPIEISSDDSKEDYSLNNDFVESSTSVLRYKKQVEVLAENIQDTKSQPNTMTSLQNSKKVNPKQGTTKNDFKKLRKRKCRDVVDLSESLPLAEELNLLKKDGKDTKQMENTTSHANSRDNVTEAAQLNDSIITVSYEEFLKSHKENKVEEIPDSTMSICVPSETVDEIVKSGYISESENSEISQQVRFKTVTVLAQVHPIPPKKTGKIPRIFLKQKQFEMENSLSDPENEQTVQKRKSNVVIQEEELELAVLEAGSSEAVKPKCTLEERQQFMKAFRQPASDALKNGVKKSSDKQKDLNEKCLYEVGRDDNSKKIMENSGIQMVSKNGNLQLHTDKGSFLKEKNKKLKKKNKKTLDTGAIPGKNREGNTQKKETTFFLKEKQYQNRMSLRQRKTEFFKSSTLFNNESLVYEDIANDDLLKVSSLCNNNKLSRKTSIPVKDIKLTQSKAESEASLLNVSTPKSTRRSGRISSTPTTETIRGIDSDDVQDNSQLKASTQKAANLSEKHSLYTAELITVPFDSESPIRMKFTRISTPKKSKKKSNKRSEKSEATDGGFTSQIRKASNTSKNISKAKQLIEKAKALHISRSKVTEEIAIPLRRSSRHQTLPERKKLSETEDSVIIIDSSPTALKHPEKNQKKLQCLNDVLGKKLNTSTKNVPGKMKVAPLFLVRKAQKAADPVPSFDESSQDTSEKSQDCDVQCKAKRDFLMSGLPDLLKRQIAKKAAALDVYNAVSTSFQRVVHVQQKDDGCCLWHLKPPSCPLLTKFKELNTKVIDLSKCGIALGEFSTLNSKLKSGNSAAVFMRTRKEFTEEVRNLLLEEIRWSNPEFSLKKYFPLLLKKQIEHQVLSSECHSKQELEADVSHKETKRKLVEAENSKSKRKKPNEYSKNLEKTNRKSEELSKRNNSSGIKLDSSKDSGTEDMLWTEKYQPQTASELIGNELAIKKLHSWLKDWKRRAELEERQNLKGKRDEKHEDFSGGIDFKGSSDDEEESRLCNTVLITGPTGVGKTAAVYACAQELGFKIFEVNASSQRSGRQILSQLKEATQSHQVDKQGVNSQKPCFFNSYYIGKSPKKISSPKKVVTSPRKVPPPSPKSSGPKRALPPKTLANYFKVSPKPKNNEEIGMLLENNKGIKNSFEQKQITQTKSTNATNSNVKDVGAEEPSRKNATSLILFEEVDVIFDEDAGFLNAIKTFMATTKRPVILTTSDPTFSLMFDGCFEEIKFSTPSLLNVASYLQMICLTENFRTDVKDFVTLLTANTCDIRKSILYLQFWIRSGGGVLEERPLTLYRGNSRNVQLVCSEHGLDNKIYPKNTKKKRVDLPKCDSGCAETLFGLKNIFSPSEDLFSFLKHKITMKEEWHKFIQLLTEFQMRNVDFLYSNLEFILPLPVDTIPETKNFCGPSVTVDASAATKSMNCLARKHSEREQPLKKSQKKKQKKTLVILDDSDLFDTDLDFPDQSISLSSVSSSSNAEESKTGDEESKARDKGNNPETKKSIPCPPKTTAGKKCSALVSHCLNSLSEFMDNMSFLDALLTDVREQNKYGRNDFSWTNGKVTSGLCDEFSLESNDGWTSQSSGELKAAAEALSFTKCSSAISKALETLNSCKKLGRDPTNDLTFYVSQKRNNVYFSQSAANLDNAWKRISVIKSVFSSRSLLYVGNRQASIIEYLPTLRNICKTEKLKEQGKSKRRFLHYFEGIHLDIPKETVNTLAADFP
Sequence of Thyrotropin-releasing hormone receptor (Homo sapiens) (P34981 whole entry, looked up): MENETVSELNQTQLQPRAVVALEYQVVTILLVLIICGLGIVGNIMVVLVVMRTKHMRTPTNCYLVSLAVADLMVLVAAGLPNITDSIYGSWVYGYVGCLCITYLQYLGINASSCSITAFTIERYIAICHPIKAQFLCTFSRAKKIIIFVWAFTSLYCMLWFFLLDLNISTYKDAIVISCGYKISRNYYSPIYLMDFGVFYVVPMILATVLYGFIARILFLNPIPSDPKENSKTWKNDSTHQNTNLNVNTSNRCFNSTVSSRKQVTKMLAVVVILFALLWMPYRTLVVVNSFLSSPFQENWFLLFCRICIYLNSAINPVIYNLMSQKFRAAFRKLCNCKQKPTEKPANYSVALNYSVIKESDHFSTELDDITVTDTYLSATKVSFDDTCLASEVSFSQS

As for `CSC(=N)N`, the Potency result in assay [1], in assay [2], in assay [3], in assay [4] and in assay [5] was “inactive” each time. In addition, the viability change in assay [5] was -21.7%.

For the molecule `Nc1ncnc2c1nc(Br)n2C1OC2COP(=O)(O)O[C@@H]2C1O` (some centres not stated), the Potency result in assay [6], in assay [2], in assay [3], in assay [4] and in assay [5] was “inactive” in each case. Besides, in assay [5], the viability change worked out at 1.09%.

Take `C=C1C[C@@]23CC[C@H]4[C@@](C)(CCC[C@@]4(C)C(=O)OC4OC(CO)C(O)C(O)C4O)[C@@H]2CC[C@]1(OC1OC(CO)C(O)C(O)C1OC1OC(CO)C(O)C(O)C1O)C3` (some centres not stated): the Potency entry in assay [1], in assay [6], in assay [2], in assay [3], in assay [4] and in assay [5] was “inactive” in each case. Also, in assay [5], the viability change is -3.06%.

Consider `c1ccc(C(NCc2cccnc2)(c2ccccc2)c2ccccc2)cc1`, for which the Potency entry in assay [1], in assay [3] and in assay [5] was “inactive” each time. The Potency in assay [6] was 4.11 µM (active). The viability change in assay [5] stood at 7.92%.

Regarding `CC(N)(Cc1ccc(O)c(O)c1)C(=O)O` (configuration not stated), the Potency result in assay [1], in assay [2], in assay [3], in assay [4] and in assay [5] was “inactive” in each case. The activation in assay [7] is 0% (inactive). In assay [5], the viability change is -0.588%.

For `c1ccc(C(NCCNC(c2ccccc2)c2ccccc2)c2ccccc2)cc1`, the Potency entry in assay [1], in assay [3] and in assay [4] was “inactive” in each case.

With `CCCn1c(=O)c(C)cn2nc(N)nc12`, the Potency entry in assay [1], in assay [2], in assay [3], in assay [4] and in assay [5] was “inactive” in each case. In addition, the viability change in assay [5] is -13%.

Regarding `C=CCNc1ncnc2ccc(Br)cc12`, the Potency entry in assay [1], in assay [2] and in assay [3] was “inactive” throughout. For the same molecule, the Potency in assay [4] is 7.3 µM (active).

`CC(=O)O[C@H]1Cc2ccccc2N(C(N)=O)c2ccccc21`: the Potency entry in assay [1], in assay [2], in assay [3], in assay [4] and in assay [5] was “inactive” each time. For the same molecule, the viability change in assay [5] is -3.02%.

Consider `CSc1nc(N)c2ncn([C@@H]3O[C@H](COP(=O)(O)OP(=O)(O)O)C(O)[C@H]3O)c2n1` (some centres not stated), for which, in assay [6], the Potency was 0.0517 µM (active). In addition, the Potency result in assay [4] is “inactive”. Further, in assay [5], the Potency entry is “inactive” and the viability change stood at 0.858%.

Turning to `CN1Cc2sccc2C(c2ccc(O)c(O)c2)C1` (configuration not stated), the Potency result in assay [6], in assay [3], in assay [4] and in assay [5] was “inactive” each time. The Potency in assay [2] was 0.355 µM (active). The viability change in assay [5] is 12.4%.

For the molecule `C[C@]12C=CC(=O)C=C1CC[C@@H]1C2=CC[C@]2(C)[C@@H](C(=O)CN3CCN(c4cc(N5CCCC5)nc(N5CCCC5)n4)CC3)CC[C@@H]12`, the Potency result in assay [1], in assay [6], in assay [2], in assay [3] and in assay [5] was “inactive” throughout. Besides, the viability change in assay [5] is -17.1%.

As for `C=C1C[C@@]23CC[C@H]4[C@@](C)(CCC[C@@]4(C)C(=O)O)[C@@H]2CC[C@]1(O)C3`, the Potency result in assay [1], in assay [6], in assay [3], in assay [4] and in assay [5] was “inactive” throughout. In addition, the viability change in assay [5] was -13.4%.

Turning to `C[C@](Cc1ccc(O)c(O)c1)(NN)C(=O)O`, the Potency result in assay [1], in assay [2], in assay [3], in assay [4] and in assay [5] was “inactive” each time. Further, the viability change in assay [5] is -1.27%.

For `Oc1ccc(/C=C/c2ccc(/C=C/c3ccc(O)cc3)c(Br)c2)cc1`, the Potency entry in assay [1], in assay [6], in assay [3], in assay [4] and in assay [5] was “inactive” each time. The viability change in assay [5] was found to be 2.12%.

For `OC[C@H]1O[C@H](n2cnc3c(N[C@H]4CCC[C@@H]4O)ncnc32)[C@H](O)[C@@H]1O`, the Potency entry in assay [1], in assay [6] and in assay [5] was “inactive” throughout. The viability change in assay [5] was found to be 2.15%.

Regarding `Cc1nc2n(c(=O)c1CCN1CCC(c3noc4cc(F)ccc34)CC1)CCCC2O` (configuration not stated), the Potency result in assay [6], in assay [3], in assay [4] and in assay [5] was “inactive” throughout. The viability change in assay [5] was 3.12%.

Take `O=C(O)CCC/C=C\C[C@@H]1[C@@H](/C=C/[C@H](O)C2Cc3ccccc3C2)[C@@H](F)C[C@@H]1O`: the Potency entry in assay [6], in assay [2], in assay [3] and in assay [4] was “inactive” throughout.

For the molecule `NCC(O)c1ccc(O)c(O)c1` (configuration not stated), the Potency result in assay [1], in assay [6], in assay [3] and in assay [5] was “inactive” in each case. In assay [2], the Potency was 14.1 µM (active). In assay [5], the viability change is 3.36%.

As to `CN1CC(O)C(O)C(O)C1CO` (configuration not stated), the Potency result in assay [6], in assay [2], in assay [3], in assay [4] and in assay [5] was “inactive” each time. In addition, the viability change in assay [5] amounted to 2.46%.

`C[C@H]1CC2C3CCC4=CC(=O)C=C[C@]4(C)[C@@]3(Cl)[C@@H](O)C[C@]2(C)[C@@]1(O)C(=O)CO` (some centres not stated): the Potency entry in assay [1], in assay [6], in assay [2], in assay [3] and in assay [4] was “inactive” in each case. The Potency in assay [5] is 0.0164 µM (active). Also, in assay [5], the viability change amounted to 4.17%.

For `CCc1ccc2c(-c3cccc(Cl)c3)nc(=O)n(CC)c2n1`, the Potency entry in assay [1], in assay [6], in assay [2], in assay [3], in assay [4] and in assay [5] was “inactive” each time. Moreover, the viability change in assay [5] stood at 1.57%.

Turning to `CC(C)(C)c1ccc(/C=C/C(=O)Nc2ccc3c(c2)OCCO3)cc1`, the Potency entry in assay [1], in assay [6], in assay [2] and in assay [3] was “inactive” throughout. For the same molecule, the Potency was 18.3 µM (active) in assay [4] and 10.3 µM (active) in assay [5]. Besides, the viability change in assay [5] was -12.9%.

Consider `CC1=C(/C=C/C(C)=C/C=C/C(C)=C\C(=O)O)C(C)(C)CCC1`, for which the Potency result in assay [1], in assay [6], in assay [2], in assay [3] and in assay [5] was “inactive” throughout. The activation in assay [7] is 0.75% (inactive). Also, in assay [5], the viability change is 8.59%.

`CC(C)NC[C@H](O)COc1cccc2ccccc12`: the Potency entry in assay [6], in assay [3], in assay [4] and in assay [5] was “inactive” each time. Besides, the viability change in assay [5] was -4.73%.

Regarding `Nc1nc2c(cnn2CCc2ccccc2)c2nc(-c3ccco3)nn12`, the Potency entry in assay [1], in assay [2], in assay [4] and in assay [5] was “inactive” in each case. Moreover, the viability change in assay [5] is -1.96%.

Take `N[C@H](C(=O)O)[C@H](Cc1ccccc1)C(=O)O`: the Potency entry in assay [1], in assay [6], in assay [2], in assay [3], in assay [4] and in assay [5] was “inactive” each time. Further, the viability change in assay [5] is -3.91%.

In the case of `Nc1ncnc2c1nc(Sc1ccc(Cl)cc1)n2[C@H]1OC2COP(=O)(O)O[C@@H]2C1O` (some centres not stated), the Potency result in assay [6], in assay [2], in assay [4] and in assay [5] was “inactive” throughout. Further, in assay [5], the viability change is 3.2%.

As to `CC(C)[C@@H]1CC[C@@H](C)C[C@@H]1P(=O)(c1ccccc1)c1ccccc1`, the Potency result in assay [1], in assay [6], in assay [2], in assay [3], in assay [4] and in assay [5] was “inactive” each time. The viability change in assay [5] is -1.08%.

Take `O=c1[nH]c(=S)[nH]c(-c2ccccc2)c1Cc1c(O)ccc2ccccc12`: the Potency result in assay [1], in assay [2], in assay [3] and in assay [4] was “inactive” each time.

For the molecule `CCCCCCC(=O)OC1CC(C)(C)NC(C)(C)C1`, the Potency entry in assay [1], in assay [6], in assay [2], in assay [3] and in assay [5] was “inactive” in each case. Besides, the viability change in assay [5] is 2.37%.

In the case of `Cc1cc(Cn2cnc3c2C[C@@H](C(=O)O)N(C(=O)C(c2ccccc2)c2ccccc2)C3)ccc1N`, the Potency result in assay [1], in assay [6], in assay [3], in assay [4] and in assay [5] was “inactive” each time. In addition, the viability change in assay [5] came out at 6.54%.

For the molecule `NC[C@@H]1O[C@H](c2ccccc2)Cc2c1ccc(O)c2O`, the Potency entry in assay [1], in assay [3], in assay [4] and in assay [5] was “inactive” in each case. In addition, in assay [5], the viability change is -1.5%.
